The source holds several records for some structures; these can differ, active in one and inactive in another. Calls of active or inactive are those of the source. Rule for the calls: active = hit-call score of the fitted dose curve at least 0.9, where 1 is the maximum; inactive = score below 0.9.

A word on the AC50: it is the midpoint of the concentration-response curve, whichever way the signal moves.

Assay [1] can be described thus: ATG_M_32_CIS: Attagene CIS-FACTORIAL HepG2 Assay for M32 Transcription Factor (Internal Marker) (AID 2282949).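 Note: background control marker of the multiplexed CIS panel rather than a real target.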 The settings on record: HepG2 Attagene cis-factorial M32 reporter, mRNA; actives raise or lower the signal. The method in brief: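 HepG2 transfectants (cis-regulated reporter transcription units) dosed 24 h. Reporter mRNA by RT-PCR plus CE, analysed as gain or loss relative to DMSO.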

Assay [2] is described as follows: ATG_M_06_CIS: Attagene CIS-FACTORIAL HepG2 Assay for M06 Transcription Factor (Internal Marker) (AID 2282950). Particulars: HepG2 Attagene CIS-FACTORIAL M06 internal marker reporter; actives raise or lower the signal. The method, boiled down: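 One of many multiplexed endpoints: HepG2 reporter mRNA after 24 h dosing, detected by RT-PCR and capillary electrophoresis fluorescence; gain or loss of signal analysed against DMSO.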

For assay [3], the target named is Hypoxia-inducible factor 1-alpha (Homo sapiens) (UniProt Q16665). The assay is described as follows: ATG_HIF1a_CIS: Attagene CIS-FACTORIAL HepG2 Assay for human Hypoxia Inducible Factor 1 (HIF1A) (AID 2282951). The settings on record: HepG2 Attagene cis-factorial HIF1a reporter transcription; actives raise or lower the signal. The method, boiled down: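 Transient MRTU transfection of human HepG2 liver cells, 24 h compound treatment, then total RNA isolation, oligo(dT) reverse transcription, PCR amplification, fluorescent labelling and capillary electrophoresis of reporter fragments. Gain or loss relative to DMSO.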

In assay [4] the target is Hepatocyte nuclear factor 6 (Homo sapiens) (UniProt Q9UBC0). The assay can be described thus: ATG_HNF6_CIS: Attagene CIS-FACTORIAL HepG2 Assay for human Hepatocyte Nuclear Factor 6 (HNF6) (AID 2282952). The settings on record: HepG2 Attagene cis-factorial HNF6 reporter transcription; actives raise or lower the signal. The method, boiled down:
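Endogenous transcription factor activity in human HepG2 liver cells was captured through cis-regulated reporter constructs. After 24 h treatment, reporter mRNA was measured by RT-PCR with capillary electrophoresis, and activity was fitted in both directions relative to DMSO.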

Assay [5] has as its target Heat shock factor protein 1 (Homo sapiens) (UniProt Q00613). The assay can be described thus: ATG_HSE_CIS: Attagene CIS-FACTORIAL HepG2 Assay for human Heat Shock Transcription Factor 1 (HSE) (AID 2282953). Particulars: HepG2 HSE cis-reporter, Attagene RNA transcription; actives raise or lower the signal. The method, boiled down: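 Using HepG2 with transfected cis-driven reporter constructs, compound effects on endogenous factor activity are scored as reporter mRNA change at 24 h. Detection: RT-PCR, HpaI digestion, capillary electrophoresis; bidirectional fitting to DMSO.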

Assay [6] can be described thus: ATG_MRE_CIS: Attagene CIS-FACTORIAL HepG2 Assay for human Metal Responsive Element (MRE) (AID 2282954). The settings on record: HepG2 MRE cis-reporter transcription, Attagene multiplex; actives raise or lower the signal. The method in brief:
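Measured here is mRNA induction from an MRE cis-element reporter in HepG2 after 24 h, quantified by fluorescence of labelled RT-PCR products on capillary electrophoresis; gain- and loss-of-signal fits use DMSO as baseline.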

Assay [7] deals with Paired box protein Pax-6 (Homo sapiens) (UniProt P26367). The assay is described as follows: ATG_Pax6_CIS: Attagene CIS-FACTORIAL HepG2 Assay for human Paired Box 6 (PAX6) (AID 2282956). Particulars: HepG2 CIS-FACTORIAL PAX6 reporter transcription, RNA readout; actives raise or lower the signal. The method in brief: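 Readout: reporter transcript fluorescence after RT-PCR and capillary electrophoresis. Cells: HepG2, transiently transfected with cis-regulated MRTUs. Exposure 24 h. Gain or loss of signal fitted bidirectionally relative to DMSO.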

Assay [8] in a line: ATG_PXRE_CIS: Attagene CIS-FACTORIAL HepG2 Assay for human Pregnane X Receptor Element (PXRE) (AID 2282957). The settings on record: HepG2 Attagene CIS-FACTORIAL PXRE reporter, mRNA; actives raise or lower the signal. The method in brief: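 Endogenous transcription factor activity in HepG2 was gauged through induction of reporter mRNA driven by a cis-regulating promoter element, sampled 24 h post-treatment. Activity was fitted in both directions against DMSO negative control.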

Assay [9] can be described thus: ATG_RORE_CIS: Attagene CIS-FACTORIAL HepG2 Assay for human RAR-related Orphan Receptor Element (RORE) (AID 2282959). The settings on record: HepG2 Attagene cis-factorial RORE reporter, mRNA; actives raise or lower the signal. The method in brief: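 Transient MRTU transfection of human HepG2 liver cells (FuGene 6); 24 h compound exposure; TriZol RNA, oligo(dT) RT, PCR, FAM labeling, HpaI cut, CE fragment analysis. DMSO = negative control/baseline.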

Assay [10] can be described thus: ATG_Sox_CIS: Attagene CIS-FACTORIAL HepG2 Assay for human SRY-box transcription factor (SOX) (AID 2282960). The settings on record: HepG2 Attagene cis-factorial SOX reporter, mRNA; actives raise or lower the signal. The method in brief: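 Endogenous factor activity in human liver HepG2 cells carrying transfected cis-regulated reporter units. RNA taken 24 h post-dose, reverse-transcribed, PCR-amplified and sized by capillary electrophoresis. Gain or loss of signal fitted relative to DMSO.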

The target in assay [11] is Transcription factor Sp1 (Homo sapiens) (UniProt P08047). The assay is described as follows: ATG_Sp1_CIS: Attagene CIS-FACTORIAL HepG2 Assay for human Specificity Protein 1 (Sp1) (AID 2282961). The settings on record: HepG2 Sp1 cis-reporter transcription, actives raise or lower the signal. The method in brief:
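Transient MRTU-transfected HepG2, 24 h compound exposure. Total RNA → oligo(dT) RT → PCR of reporter → 6-FAM primer extension → HpaI digest → CE. Endpoint fitted both directions vs DMSO.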

A short description of assay [12]: ATG_SREBP_CIS: Attagene CIS-FACTORIAL HepG2 Assay for human Sterol Regulatory Element Binding (SREBP) (AID 2282962). Particulars: HepG2 Attagene cis-factorial SREBP reporter, mRNA; actives raise or lower the signal. The method, boiled down: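 Readout: fluorescent reporter-transcript peaks resolved by capillary electrophoresis after RT-PCR. Cells were human HepG2 carrying transfected cis-promoter reporter constructs, dosed for 24 h. Gain or loss of signal was fitted against DMSO controls.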

For assay [13], the target named is Signal transducer and activator of transcription 3 (Homo sapiens) (UniProt P40763). The assay can be described thus: ATG_STAT3_CIS: Attagene CIS-FACTORIAL HepG2 Assay for human Signal Transducer and Activator of Transcription 3 (STAT3) (AID 2282963). Particulars: HepG2, Attagene cis-factorial STAT3 reporter transcription; actives raise or lower the signal. The method in brief:
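Fluorescence intensity of 6-FAM-labelled reporter fragments, separated by capillary electrophoresis after RT-PCR, gave the signal. Cells were HepG2 transfected with cis-element reporter units and treated 24 h; fitting was bidirectional relative to DMSO.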

Assay [14] can be described thus: ATG_TA_CIS: Attagene CIS-FACTORIAL HepG2 Assay for human TA Basal Promoter (AID 2282964). The settings on record: HepG2 Attagene CIS-factorial TA basal promoter reporter; actives raise or lower the signal. The method in brief:
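Transient MRTU transfection of HepG2 preceded 24 h compound exposure. Reporter mRNA levels were then read by RT-PCR with capillary electrophoresis, and this background-control endpoint was fitted bidirectionally to DMSO.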

Assay [15] in a line: ATG_TCF_b_cat_CIS: Attagene CIS-FACTORIAL HepG2 Assay for human T-Cell-Factor with beta-catenin (TCF/b-cat) (AID 2282965). The settings on record: HepG2 TCF/beta-catenin cis-reporter transcription, actives raise or lower the signal. The method, boiled down:
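HepG2, transient MRTU transfection, cis-element-driven reporters (endogenous TFs). 24 h compound exposure. Readout: reporter mRNA by RT-PCR + 6-FAM primer extension, HpaI digest, capillary electrophoresis. Gain/loss fit vs DMSO baseline.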

Assay [16] in a line: ATG_TAL_CIS: Attagene CIS-FACTORIAL HepG2 Assay for human TAL Basal Promoter (AID 2282966).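 Note: background control endpoint measuring basal TAL promoter reporter mRNA not a specific factor.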 Particulars: HepG2 Attagene cis-factorial TAL promoter reporter; actives raise or lower the signal. The method, boiled down: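 Endogenous transcription-factor activity is sensed in HepG2 cells through transfected cis-promoter reporter constructs. After 24 h dosing, reporter transcripts are quantified by RT-PCR and capillary electrophoresis. Gain or loss of signal is fitted relative to DMSO.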

Assay [17] can be described thus: ATG_TGFb_CIS: Attagene CIS-FACTORIAL HepG2 Assay for human Transforming Growth Factor (TGF) (AID 2282967). Particulars: HepG2 Attagene CIS TGFb reporter, mRNA transcription; actives raise or lower the signal. The method in brief:
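After a 24-hour incubation with compound, transfected HepG2 cells were lysed for RNA; reporter cDNA was amplified, fluorescently end-labeled and separated by CE. DMSO served as baseline for bidirectional fits.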

Assay [18] is described as follows: ATG_VDRE_CIS: Attagene CIS-FACTORIAL HepG2 Assay for human Vitamin D Receptor Element (VDRE) (AID 2282968). The settings on record: HepG2 VDRE cis-reporter transcription, actives raise or lower the signal. The method, boiled down:
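Compounds were applied for 24 h to HepG2 cells transfected with promoter-regulated reporter units. Total RNA was reverse-transcribed, and reporter amplicons were fluorescently labelled and sized by capillary electrophoresis.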

Assay [19] is described as follows: ATG_PPRE_CIS: Attagene CIS-FACTORIAL HepG2 Assay for human Peroxisome Proliferator-activated Response Element (PPRE) (AID 2282958). The settings on record: HepG2 PPRE cis-element reporter, Attagene transcription factor profiling; actives raise or lower the signal. The method in brief: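 HepG2, transient MRTU transfection (cis promoter elements, endogenous TFs). 24 h dosing. RNA → oligo(dT) RT → PCR → 6-FAM primer extension → HpaI digest → CE. Bidirectional fit vs DMSO.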

Assay [20] in a line: ATG_PBREM_CIS: Attagene CIS-FACTORIAL HepG2 Assay for human Phenobarbital-responsive Enhancer Module (PBREM) (AID 2282955). Particulars: HepG2 PBREM cis-reporter, Attagene multiplexed transcription; actives raise or lower the signal. The method, boiled down: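 Endogenous transcription factors in human liver HepG2 cells drive a PBREM cis-element reporter, whose transcript level after 24 h treatment is quantified by RT-PCR with capillary electrophoresis; activity fitted in both directions against DMSO.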

Hypoxia-inducible factor 1-alpha (Homo sapiens), sequence (Q16665 whole entry, looked up, the tested form may be a part): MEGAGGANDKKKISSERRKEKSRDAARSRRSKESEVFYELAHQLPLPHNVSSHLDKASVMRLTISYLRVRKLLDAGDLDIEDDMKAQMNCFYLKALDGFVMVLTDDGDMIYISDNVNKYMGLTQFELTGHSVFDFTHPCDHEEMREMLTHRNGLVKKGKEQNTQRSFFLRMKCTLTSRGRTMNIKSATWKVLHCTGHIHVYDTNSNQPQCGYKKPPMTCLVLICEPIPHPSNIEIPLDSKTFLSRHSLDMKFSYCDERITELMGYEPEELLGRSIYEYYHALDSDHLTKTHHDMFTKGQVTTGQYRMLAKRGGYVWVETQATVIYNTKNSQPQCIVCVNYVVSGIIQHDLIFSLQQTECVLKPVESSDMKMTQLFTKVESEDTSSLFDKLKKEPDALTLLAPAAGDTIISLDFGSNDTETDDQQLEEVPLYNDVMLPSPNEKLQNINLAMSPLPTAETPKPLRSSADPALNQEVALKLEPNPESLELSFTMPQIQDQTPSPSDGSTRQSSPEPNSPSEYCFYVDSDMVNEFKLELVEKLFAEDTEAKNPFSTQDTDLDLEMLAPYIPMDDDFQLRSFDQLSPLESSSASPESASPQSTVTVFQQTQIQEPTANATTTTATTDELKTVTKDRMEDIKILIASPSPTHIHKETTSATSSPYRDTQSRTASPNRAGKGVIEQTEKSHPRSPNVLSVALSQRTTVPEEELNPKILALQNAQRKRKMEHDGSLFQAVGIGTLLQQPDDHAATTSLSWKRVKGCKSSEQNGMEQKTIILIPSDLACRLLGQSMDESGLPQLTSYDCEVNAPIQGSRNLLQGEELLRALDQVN
Hepatocyte nuclear factor 6 (Homo sapiens), sequence (Q9UBC0 whole entry, looked up): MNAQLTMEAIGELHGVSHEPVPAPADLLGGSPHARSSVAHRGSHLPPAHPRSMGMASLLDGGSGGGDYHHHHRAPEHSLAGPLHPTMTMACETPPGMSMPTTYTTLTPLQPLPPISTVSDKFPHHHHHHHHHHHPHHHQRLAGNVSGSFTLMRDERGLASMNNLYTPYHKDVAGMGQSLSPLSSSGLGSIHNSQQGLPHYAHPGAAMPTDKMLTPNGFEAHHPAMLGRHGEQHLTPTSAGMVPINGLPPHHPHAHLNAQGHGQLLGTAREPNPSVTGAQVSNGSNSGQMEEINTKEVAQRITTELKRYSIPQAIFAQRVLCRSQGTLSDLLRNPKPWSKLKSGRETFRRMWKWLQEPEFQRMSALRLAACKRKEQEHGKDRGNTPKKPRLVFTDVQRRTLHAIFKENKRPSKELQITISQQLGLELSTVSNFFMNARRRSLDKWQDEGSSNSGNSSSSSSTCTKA
Paired box protein Pax-6 (Homo sapiens), sequence (P26367 whole entry, looked up): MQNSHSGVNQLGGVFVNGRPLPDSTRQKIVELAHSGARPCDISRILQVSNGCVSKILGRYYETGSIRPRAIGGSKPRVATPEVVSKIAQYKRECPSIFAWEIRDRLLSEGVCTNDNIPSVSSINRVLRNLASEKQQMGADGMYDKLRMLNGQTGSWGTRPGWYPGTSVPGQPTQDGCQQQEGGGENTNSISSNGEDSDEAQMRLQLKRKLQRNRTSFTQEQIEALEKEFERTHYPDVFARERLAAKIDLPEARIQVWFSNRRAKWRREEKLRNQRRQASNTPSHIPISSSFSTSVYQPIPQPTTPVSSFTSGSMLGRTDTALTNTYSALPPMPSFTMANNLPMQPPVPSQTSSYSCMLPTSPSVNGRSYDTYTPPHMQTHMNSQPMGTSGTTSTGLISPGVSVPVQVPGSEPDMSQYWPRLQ
Heat shock factor protein 1 (Homo sapiens), sequence (Q00613 whole entry, looked up): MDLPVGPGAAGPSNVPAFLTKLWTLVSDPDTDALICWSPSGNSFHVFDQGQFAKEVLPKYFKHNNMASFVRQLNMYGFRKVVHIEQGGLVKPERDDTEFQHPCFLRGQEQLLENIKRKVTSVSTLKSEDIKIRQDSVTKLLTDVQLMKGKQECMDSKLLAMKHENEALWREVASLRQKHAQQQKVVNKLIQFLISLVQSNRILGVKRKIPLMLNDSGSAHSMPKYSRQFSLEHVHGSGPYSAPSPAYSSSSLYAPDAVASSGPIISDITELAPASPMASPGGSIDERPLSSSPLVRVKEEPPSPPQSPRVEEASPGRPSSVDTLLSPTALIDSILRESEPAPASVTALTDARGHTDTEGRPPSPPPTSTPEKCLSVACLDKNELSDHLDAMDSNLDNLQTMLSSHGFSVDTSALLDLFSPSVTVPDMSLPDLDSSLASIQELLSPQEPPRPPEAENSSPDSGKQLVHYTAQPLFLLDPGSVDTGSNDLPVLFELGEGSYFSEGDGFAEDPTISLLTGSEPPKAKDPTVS
Transcription factor Sp1 (Homo sapiens), sequence (P08047 whole entry, looked up): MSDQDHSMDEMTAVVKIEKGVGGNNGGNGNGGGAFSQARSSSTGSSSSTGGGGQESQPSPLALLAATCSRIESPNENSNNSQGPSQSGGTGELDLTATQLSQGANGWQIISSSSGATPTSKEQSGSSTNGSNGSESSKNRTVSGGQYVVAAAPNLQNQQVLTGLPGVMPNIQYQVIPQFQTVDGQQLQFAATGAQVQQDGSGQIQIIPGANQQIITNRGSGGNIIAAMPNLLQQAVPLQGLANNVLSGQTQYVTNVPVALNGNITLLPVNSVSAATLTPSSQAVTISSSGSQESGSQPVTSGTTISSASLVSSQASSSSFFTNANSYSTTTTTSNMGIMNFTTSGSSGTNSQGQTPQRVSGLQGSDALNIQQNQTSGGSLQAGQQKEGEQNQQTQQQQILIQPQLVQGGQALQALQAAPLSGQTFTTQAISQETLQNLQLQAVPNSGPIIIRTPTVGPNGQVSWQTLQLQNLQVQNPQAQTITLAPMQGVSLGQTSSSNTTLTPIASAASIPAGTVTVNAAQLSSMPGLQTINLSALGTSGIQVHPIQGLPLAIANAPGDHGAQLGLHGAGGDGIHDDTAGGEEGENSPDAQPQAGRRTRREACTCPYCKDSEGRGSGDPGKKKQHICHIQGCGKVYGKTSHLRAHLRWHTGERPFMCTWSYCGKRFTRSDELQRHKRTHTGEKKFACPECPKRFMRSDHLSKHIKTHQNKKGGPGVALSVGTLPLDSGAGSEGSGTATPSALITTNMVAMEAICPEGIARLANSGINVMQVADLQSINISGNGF
Signal transducer and activator of transcription 3 (Homo sapiens), sequence (P40763 whole entry, looked up, the tested form may be a part): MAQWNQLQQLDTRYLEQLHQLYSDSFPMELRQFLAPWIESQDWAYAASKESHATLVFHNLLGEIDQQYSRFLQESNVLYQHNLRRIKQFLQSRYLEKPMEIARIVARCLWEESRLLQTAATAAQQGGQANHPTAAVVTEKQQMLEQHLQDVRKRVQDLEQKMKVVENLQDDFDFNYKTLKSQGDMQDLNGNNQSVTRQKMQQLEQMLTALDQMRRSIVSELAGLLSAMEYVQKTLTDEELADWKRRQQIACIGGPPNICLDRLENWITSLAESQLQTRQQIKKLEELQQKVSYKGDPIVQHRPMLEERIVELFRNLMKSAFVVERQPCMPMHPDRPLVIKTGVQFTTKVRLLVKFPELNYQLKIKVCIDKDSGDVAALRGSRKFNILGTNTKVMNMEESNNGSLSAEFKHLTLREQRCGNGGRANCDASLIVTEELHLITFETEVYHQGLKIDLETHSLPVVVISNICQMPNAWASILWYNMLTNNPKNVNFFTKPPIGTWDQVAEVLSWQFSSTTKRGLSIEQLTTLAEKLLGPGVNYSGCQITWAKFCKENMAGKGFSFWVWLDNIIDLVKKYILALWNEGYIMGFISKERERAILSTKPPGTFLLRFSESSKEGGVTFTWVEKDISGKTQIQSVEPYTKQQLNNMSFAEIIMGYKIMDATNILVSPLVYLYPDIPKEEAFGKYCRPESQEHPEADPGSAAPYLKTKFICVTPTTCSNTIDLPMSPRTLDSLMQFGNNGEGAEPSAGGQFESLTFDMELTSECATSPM

With `CCCCC=O`, the molecule was called inactive in [1], in assay [2], in assay [3], in assay [4], in assay [5] and in assay [6]. Besides, the result in [7], in assay [9], in assay [10], in [11], in assay [12] and in [13] was inactive. Further, the outcome in assay [14], in assay [15], in assay [16], in [17] and in [18] was inactive. In addition, the AC50 in assay [8] was 27.2 µM (active).
`CCC1CO1` (centres undefined): the call in [1], in [2], in assay [3], in assay [4], in assay [5] and in assay [6] was inactive. The result in assay [7], in assay [19], in assay [9], in assay [10], in assay [11] and in assay [12] was inactive. Besides, the molecule was classed as inactive in assay [13], in [14], in assay [15], in assay [16], in [17] and in assay [18].
For the molecule `CC(=O)Nc1ccc(O)cc1`, the molecule was classed as inactive in assay [1], in [2], in assay [5], in assay [6], in assay [20] and in assay [7]. The molecule was called inactive in assay [8], in assay [19], in assay [9], in assay [10], in assay [11] and in assay [12]. In addition, the outcome in assay [13], in assay [14], in assay [15], in assay [16] and in [17] was inactive.
For `CCCCCCCCCCCC`, the result in [1], in assay [2], in assay [3], in [4], in [5] and in assay [6] was inactive. The molecule was called inactive in assay [7], in assay [9], in assay [10], in [11], in assay [12] and in [13]. In addition, the result in [14], in assay [15], in assay [16] and in [17] was inactive. Besides, in [17], the AC50 is 124 µM (active).
For `CS(=O)(=O)c1ccc([C@@H](CC2CCCC2)C(=O)Nc2cnccn2)cc1Cl`, the molecule was called inactive in [1], in assay [2], in assay [20], in assay [13] and in assay [17]. Moreover, the AC50 in assay [3] is 64.4 µM (active); in [5], 150 µM (active); in assay [6] it was 113 µM (active); in assay [7] it was 73.9 µM (active); in assay [9], 60.2 µM (active); in assay [10] it was 170 µM (active). For the same molecule, the AC50 was 160 µM (active) in assay [11]; 136 µM (active) in [12]; 100 µM (active) in assay [14]; 50.6 µM (active) in assay [15]; 148 µM (active) in assay [16].
As for `O=C1C=CC(=O)N1c1cccc(N2C(=O)C=CC2=O)c1`, the molecule was classed as inactive in assay [1], in [2], in [3], in assay [4], in [5] and in assay [6]. For the same molecule, the result in assay [20], in assay [19], in [9], in [10], in [11] and in [12] was inactive. The molecule was classed as inactive in assay [13], in assay [14], in assay [15], in assay [16], in assay [17] and in [18].

For the origin of these results see PubChem BioAssay (EPA / NIEHS).
